The campaign covered roughly 54,000 compounds. About 120 (0.22%) were called active. About 8% were inconclusive and are not listed. The entries come from a sample that favours actives as a whole. Values without a mark were called inactive. Calls follow the shape of the dose curve; as a rule, active = well fitted inhibition curve with a large enough effect; inconclusive = small, poorly fitted or top-dose-only effect, or effect the other way; inactive = flat fitted curve, though single readings scatter.
biological target: Fumarate hydratase, mitochondrial (Homo sapiens) (UniProt P07954); experiment: Identification of activators of human fumarate hydratase by quantitative high-throughput screening; details: FH coupled MDH/diaphorase resazurin fluorescence, 15 min; series mostly up to 79.9 µM; activity change, negative = inhibition: at the top concentration; also: the screen sought activators but most active calls are inhibition curves; nearly all actives have a fitted effect of over 45% in size
Description: Fumarate hydratase (FH) is a metabolic enzyme that is part of the Krebs-cycle, and reversibly catalyzes the hydration of fumarate to malate. Mutations of the FH gene have been associated with fumarate hydratase deficiency (FHD), hereditary leiomyomatosis, renal cell cancer (HLRCC), and other diseases. Currently there are no high-quality small molecule probes for studying human fumarate hydratase. To address this, we developed a quantitative high throughput screening (qHTS) FH assay and screened a total of 57,037 compounds in dose-response. While no inhibitors of FH were confirmed, a series of phenyl-pyrrolo-pyrimidine-diones (12 compounds) were identified as activators of human fumarate hydratase. […] The binding of two compounds from the series to human fumarate hydratase was confirmed by microscale thermophoresis. The low hit rate in this screening campaign confirmed that FH is a "tough target" to modulate, and the small molecule activators of human fumarate hydratase reported here may serve as a starting point for further optimization and development into cellular probes of human FH and potential drug candidates.
For primary high-throughput screen, 3 ul of FH solution (containing 13.33nM human fumarate hydratase, 13.33IU/ml malic dehydrogenase, 0.2mM NAD, 0.067mg/ml diaphorase and 0.067mM resazurin in the assay buffer (50 mM Tris pH 8.0, 5 mM MgCl2, 0.01% Brij 3) was dispensed into each well in a black solid bottom 1536-well assay plate (Greiner Bio-One) using a BioRAPTR FRD dispenser (Beckman Coulter, Brea, CA). A 1536-well pintool dispenser outfitted with 20 nl pins (Wako Automation, San Diego, CA) was used to transfer 20 nL of DMSO-solubilized compound (Cherrypick plates) to each 1536-well assay plate. Each compound was screened at five concentrations: 15 nM, 151 nM, 1.5 uM, 15.4 uM, 76.9 uM. Following compound transfer, plates were incubated in room temperature for 10 minutes. 1 uL of substrate solution containing fumaric acid (160 uM) was dispensed via BioRAPTR FRD to initiate the reaction. Plates were immediately transferred to a ViewLux microplate imager (PerkinElmer, Waltham, MA), and any resulting resorufin fluorescence was measured (exitation/emission, 525/598 nm) at 0 and 15 minutes. The exposure time is 1 second. Fluorescence from each well was normalized using enzyme-free and DMSO-treated control wells on each plate, and changes in fluorescence (delta RFU) were calculated using the difference in fluorescent signal for each well at 15 minutes versus 0 minutes.
% is scaled to controls: 0 for no effect and ±100 for the full control effect; potency is read from the fitted curve at half-maximal effect.

Chain of Fumarate hydratase, mitochondrial (Homo sapiens) (P07954 whole entry, looked up): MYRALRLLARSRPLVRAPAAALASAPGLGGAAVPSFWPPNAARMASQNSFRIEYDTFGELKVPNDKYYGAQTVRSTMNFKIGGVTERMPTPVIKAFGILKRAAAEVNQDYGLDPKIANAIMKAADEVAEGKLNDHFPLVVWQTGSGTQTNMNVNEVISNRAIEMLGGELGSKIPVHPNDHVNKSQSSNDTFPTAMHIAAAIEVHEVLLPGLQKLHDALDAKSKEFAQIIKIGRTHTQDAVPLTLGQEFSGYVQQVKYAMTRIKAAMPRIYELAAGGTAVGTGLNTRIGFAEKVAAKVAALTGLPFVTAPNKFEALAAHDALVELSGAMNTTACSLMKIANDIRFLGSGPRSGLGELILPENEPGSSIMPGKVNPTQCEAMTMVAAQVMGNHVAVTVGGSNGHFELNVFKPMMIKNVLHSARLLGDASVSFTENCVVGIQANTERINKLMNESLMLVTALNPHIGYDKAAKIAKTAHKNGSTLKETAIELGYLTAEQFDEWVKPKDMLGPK

Compared with `CCOc1cc(C(=O)NCCc2csc3nc(-c4ccc(C)cc4)nn23)cc(OCC)c1OCC`, `COc1ccc(-c2nc(C)c(CCNC(=O)c3ccc(C(F)(F)F)cc3)s2)cc1OC` is higher in “activity change, negative = inhibition” value: -0.27% for the first, 1.18% for the second.

Compared with `CCOc1ccccc1N(C)C(=O)c1cc2c(s1)-c1ccccc1OC2`, `CCC(=O)N[C@@H]1Cc2ccccc2[C@H](c2ccccc2)C1` is higher in “activity change, negative = inhibition” value: -21.1% for the first, 1.26% for the second.

First: O=C(O)CC1CCC(c2ccc(-c3ccc(Nc4ccc(C(F)(F)F)nc4)cn3)cc2)CC1 (centres undefined)
Second: NC1CCC(Nc2cc(-c3cccc(NCc4cccc(F)c4)n3)c(Cl)cn2)CC1 (centres undefined)
The “activity change, negative = inhibition” value of the first is lower: -2.5% for the first, 0.142% for the second.

First: CC(O)C1CCC2C3CCC4CC(OC5OC(C(=O)O)C(O)C(O)C5O)CCC4(C)C3CCC12C (centres undefined)
Second: CC1CCC2C(C(=O)O)=CC3C(O)C(C)(C)CC123 (centres undefined)
The “activity change, negative = inhibition” value of the first is lower: -5.83% for the first, 3.29% for the second.

Compared with `COc1ccc(Cn2c(=O)n(-c3ccccc3C)c(=O)c3c4c(sc32)CN(C(C)=O)CC4)cc1`, `CNC(=O)c1ccc(-c2nc(CN3CCc4ccccc43)c(C)o2)cc1` is lower in “activity change, negative = inhibition” value: -3.96% for the first, -16.3% for the second.

First: CCOC(=O)CNc1nc2ccccc2n2c(C)nnc12
Second: CCOCCCNC(=O)c1cn(CC(C)C)c(=O)c2c1c1ccccc1n2C
The “activity change, negative = inhibition” value of the first is higher: -4.82% for the first, -9.65% for the second.

Going from `Cc1cc(C)c2sc(NC(=O)c3ccc(S(=O)(=O)N4CCCC4)cc3)nc2c1` to `CC(=O)N1c2ccc(S(=O)(=O)N3CCCCCC3)cc2CC1C(=O)NCc1ccccc1C` (centres undefined), the “activity change, negative = inhibition” value falls from 3.95% to 1.03%.

Compared with `Cc1cc(C)c(-n2cc(C)c3c(Cl)nc(C)nc32)c(C)c1`, `CCOC(=O)c1c(C)n(S(=O)(=O)c2ccc(C)cc2C)c2ccc(NS(=O)(=O)c3ccc(C)cc3C)cc12` is higher in “activity change, negative = inhibition” value: -2.66% for the first, -0.0866% for the second.

First: COc1cc(OC)c(NC(=O)c2ccc(Cc3cc4c(cc3C)C(C)(C)CCC4(C)C)o2)c(OC)c1
Second: COc1ccc(NC(=O)c2ccc3nc(CCc4ccccc4)oc3c2)c(OC)c1
The “activity change, negative = inhibition” value of the first is lower: -27.2% for the first, -4.07% for the second.

First: O=C(Nc1ccc2nc(SCC(=O)N3CCCc4ccccc43)sc2c1)c1ccc(Cl)cc1
Second: COc1ccc(-c2cn3c(n2)sc2cc(C(=O)Nc4ccccc4F)ccc23)cc1
The “activity change, negative = inhibition” value of the first is lower: -13.7% for the first, -11.3% for the second.

Going from `COc1ccccc1-c1c[nH]c2ncc(-c3cncc(C(=O)N(C)C)c3)cc12` to `CCOc1ccccc1NC(=O)Cn1c2ncccc2c(=O)n1-c1ccc(C)c(C)c1`, the “activity change, negative = inhibition” value falls from 3% to -3.35%.

Going from `CN(Cc1ccccc1)C(=O)CCS(=O)(=O)c1cc(Br)cc2c1N(C(=O)C1CC1)CC2` to `CN1CCCC1Cc1c[nH]c2ccc(CCS(=O)(=O)c3ccccc3)cc12` (centres undefined), the “activity change, negative = inhibition” value falls from -0.325% to -2.48%.

Compared with `CC(O)/C=C/C1(O)C2(C)COC1(C)CC(O)C2` (centres undefined), `COC(=O)[C@]12CCC(C)(C)C[C@@H]1[C@@H]1C(=O)C=C3[C@]4(C)C=C(C#N)C(=O)C(C)(C)[C@@H]4CC[C@@]3(C)[C@]1(C)CC2` is lower in “activity change, negative = inhibition” value: -5.68% for the first, -10.3% for the second.

Going from `CC(=O)N1CCCc2cc(S(=O)(=O)N3CCC(C(=O)NCc4ccc(C)cc4)CC3)ccc21` to `Cc1ccc(NC(=O)C2CCCN2S(=O)(=O)c2cccc3cccnc23)c(C)c1` (centres undefined), the “activity change, negative = inhibition” value falls from 2.25% to -1.91%.

First: Cc1ccc(S(=O)(=O)NCc2nc3nc(C)cc(C)n3n2)cc1
Second: Cc1nc2c(C(F)(F)F)cccc2nc1-c1ccc(-c2cccc(S(C)(=O)=O)c2)cc1
The “activity change, negative = inhibition” value of the first is lower: -12.1% for the first, 0.357% for the second.

Going from `Nc1nc2c(ncn2[C@@H]2O[C@@H]3COP(=O)(O)O[C@H]3[C@H]2O)c(=O)[nH]1` to `CCOC(=O)CSc1nc2c(sc3ccccc32)c(=O)n1CCCN1CCCC1`, the “activity change, negative = inhibition” value rises from -2.31% to -0.602%.

First: COc1cc(OC)c(NC(=O)c2cc(S(=O)(=O)N3CCCC3)cn2C)cc1Cl
Second: COc1cc(Nc2nc3ccccc3nc2NS(=O)(=O)c2cccc(NC(=O)c3ccc(C)c(OC)c3)c2)cc(OC)c1
The “activity change, negative = inhibition” value of the first is higher: -2.25% for the first, -14.2% for the second.

Going from `O=C(C1CCCN(S(=O)(=O)c2cccc3nonc23)C1)N1CCN(c2ccccc2F)CC1` (centres undefined) to `O=c1[nH]c2ccc(C#CCN3CCC(Cc4ccccc4)CC3)cc2[nH]1`, the “activity change, negative = inhibition” value falls from -8.31% to -15.1%.

For `C#C[C@]1(O)CC[C@H]2[C@@H]3CCC4=C/C(=N/O)CC[C@@H]4[C@H]3CC[C@@]21CC`, the “activity change, negative = inhibition” value was 5.71%.

Compared with `CC(C)CC(=O)O[C@@H]1O[C@H](CO)[C@@H](O[C@H]2O[C@H](C)[C@@H](N[C@H]3C=C(CO)[C@@H](O[C@H]4O[C@H](CO)[C@@H](O[C@H]5O[C@H](CO)[C@@H](O[C@H]6O[C@H](CO)[C@@H](O)[C@H](O)[C@H]6O)[C@H](O)[C@H]5O)[C@H](O)[C@H]4O)[C@H](O)[C@H]3O)[C@H](O)[C@H]2O)[C@H](O)[C@H]1O`, `CC1(C)CCC2(C(=O)OC3OC(COC4OC(CO)C(O)C(O)C4O)C(O)C(O)C3O)CCC3(C)C(=CCC4C5(C)CCC(O)C(C)(C(=O)O)C5CCC43C)C2C1O` (centres undefined) is lower in “activity change, negative = inhibition” value: 8.78% [at 20.6 µM] for the first, -1.76% [at 20.6 µM] for the second.

`C/C=C/C=C/[C@@H]1O[C@](O)([C@H](CC)C(=O)NC/C=C/C=C(\C)[C@@H](OC)[C@@H](C)[C@@H]2O[C@H](/C=C/C=C/C=C(\C)C(=O)c3c(O)ccn(C)c3=O)[C@H](O)[C@@H]2O)[C@H](O)[C@H](O)C1(C)C` was tested, and the “activity change, negative = inhibition” value was -9.63% [at 20.6 µM].

First: CO[C@H]1C[C@@H]2CC[C@@H](C)[C@@](O)(O2)C(=O)C(=O)N2CCCC[C@H]2C(=O)O[C@H]([C@H](C)C[C@H]2CC[C@@H](OP(C)(C)=O)[C@H](OC)C2)CC(=O)[C@H](C)/C=C(\C)[C@@H](O)[C@@H](OC)C(=O)[C@H](C)C[C@H](C)/C=C/C=C/C=C/1C
Second: CC1CCC2C(C)(C)C(O)CCC2(C)C12Cc1c(O)cc3c(c1O2)CN(C(CCC(N)=O)C(=O)O)C3=O (centres undefined)
The “activity change, negative = inhibition” value of the first is lower: -2.79% [at 53.3 µM] for the first, -1.12% [at 53.3 µM] for the second.

First: CC(C)CC(c1c(O)c(C=O)c(O)c(C=O)c1O)C1CCC(C)(O)C2CC(C(C)(C)O)CCC12C (centres undefined)
Second: C[C@H]1CC[C@@H]2N(C1)C[C@@H]1[C@H]([C@@H](O)[C@H](O)[C@]3(O)[C@H]1C[C@@]14OC5(O)[C@@H](C[C@@H](O)[C@@H]31)[C@]4(C)CC[C@@H]5O)[C@]2(C)O
The “activity change, negative = inhibition” value of the first is lower: -6.01% [at 53.3 µM] for the first, 4.66% [at 53.3 µM] for the second.

Compared with `C[C@@H]1C[C@@H](O)[C@@]23CO[C@]2(CO)C[C@@H](O)CC3[C@@]12CC(c1ccoc1)OC2=O` (some centres undefined), `C[C@@H]1[C@H](O)[C@@H]2OC(=O)C3=C2[C@H](CCC3)[C@@]12C[C@@H](c1ccoc1)OC2=O` is higher in “activity change, negative = inhibition” value: -2.44% [at 53.3 µM] for the first, 1.74% [at 53.3 µM] for the second.

Compared with `CC1C(=O)OCC2=CCN3CCC(OC(=O)C(C)(O)C1(C)O)C23` (centres undefined), `CC1(C)C(=O)N2c3ccccc3C(O)(CC(C(=O)O)n3cnc4ccccc4c3=O)C2N1O` (centres undefined) is lower in “activity change, negative = inhibition” value: 7.92% [at 53.3 µM] for the first, 4.36% [at 53.3 µM] for the second.

With `CCOc1ccccc1CNC(=O)Nc1cn(CC(C)C)c(=O)c2ccccc12` the Potency was 28.2 µM [activator] (active).

Reference: PubChem BioAssay AID1347055 (National Center for Advancing Translational Sciences (NCATS), 2019)
